Test results as given in PubChem BioAssay (Tox21).
Inconclusive results are not listed. Where a call stands in place of a potency, no number is given. Calls of active or inactive are those of the source. Calls come from the whole dose curve; as a rule, active = well fitted activation curve with a large enough effect in the repeat runs; inconclusive = weak or mixed curves; inactive = flat fitted curve, though single readings scatter.
Potency is the fitted concentration of half-maximal effect.

Assay: A CellTox Green Cytotoxicity Assay to monitor cytotoxicity in HepG2 cells - 16 hour (AID 1224876); note: nearly all actives have a fitted effect of over 45% in size
Conditions: CellTox Green fluorescence; series mostly up to 76.8 µM
Text: National Center for Advancing Translational Sciences [NCATS]
NIH Chemical Genomics Center [NCGC]
U.S. Environmental Protection Agency [EPA]
National Institutes of Environmental Health Sciences [NIEHS]
National Toxicology Program [NTP]
Cell-based models are critical for drug discovery. Determining the natural cytotoxic effects resulting from test compounds is an essential research activity. A CellTox Green Cytotoxicity Assay to monitor cytotoxicity in real time of continues cell culture during 40 hours of the compound treatment was used to screen Tox21 10K library compounds in HepG2 cells. CellTox Green Cytotoxicity Assay is a nonlytic, homogeneous, biofluorescent method to measure cytotoxicity in cell culture after experimental manipulation. The assay system uses a proprietary asymmetric cyanine dye that is excluded from viable cells but preferentially stains the dead cell's DNA. […] Viable cells produce no appreciable increases in fluorescence. Therefore, the fluorescence signal produced by the binding interaction with dead cell DNA is proportional to cytotoxicity.
The mixture of HepG2 cell suspension and reagents were dispensed at 600cells/6 ul/well in 1536-well tissue culture treated black solid bottom plates using a Multidrop dispenser. After the assay plates were incubated at a 37 C/5% CO2 incubator for 5 hours, 23 nL of compounds dissolved in DMSO, positive and negative controls was transferred to the assay plate by a pintool work station. The plates were incubated at 37 C for 40 hours. The fluorescence intensity were measured at 0h, 8h, 16h, 24h, 32h and 40h time points using ViewLux plate reader during compound treatment.
For `[F][Sn]([c]1ccccc1)([c]1ccccc1)[c]1ccccc1`, the Potency was 1.74 µM (active). In the case of `Oc1ccc2[nH]cc(CCCCN3CC=C(c4ccccc4)CC3)c2c1`, the Potency was “inactive”. In the case of `COC(=O)c1ccccc1S(=O)(=O)NC(=O)Nc1nc(C)nc(OC)n1`, the Potency was “inactive”. For `Nc1nc(N)nc(Cl)n1`, the Potency was “inactive”. With `O.O.O.O=C([O-])[C@H]([O-])[C@@H]([O-])C(=O)[O-].O=C([O-])[C@H]([O-])[C@@H]([O-])C(=O)[O-].[K+].[K+].[Sb+3].[Sb+3]` the Potency was “inactive”. In the case of `Oc1ccc(Cl)c(Cl)c1`, the Potency was “inactive”. For `Oc1cc(Cl)cc(Cl)c1`, the Potency was “inactive”. With `CC(C)[C@@H](Nc1ccc(C(F)(F)F)cc1Cl)C(=O)OC(C#N)c1cccc(Oc2ccccc2)c1` (stereo not given in full) the Potency was “inactive”. For `O=Cc1ccccc1`, the Potency was “inactive”. In the case of `COP(=S)(NC(C)C)Oc1ccc(C)cc1[N+](=O)[O-]` (stereo not given), the Potency was “inactive”. In the case of `COc1ccc(Cc2nccc3cc(OC)c(OC)cc23)cc1OC`, the Potency was “inactive”. In the case of `CSC1=N[C@@](C)(c2ccccc2)C(=O)N1Nc1ccccc1`, the Potency was “inactive”. With `N#Cc1c2ccccc2cc2ccccc12` the Potency was “inactive”. With `BrCC(Br)(Br)Br` the Potency was “inactive”. With `Cc1c([N+](=O)[O-])c(C)c([N+](=O)[O-])c(C(C)(C)C)c1[N+](=O)[O-]` the Potency was “inactive”. In the case of `ClCBr`, the Potency was “inactive”. In the case of `Clc1ccc(C2(Cn3cncn3)OCCO2)c(Cl)c1`, the Potency was “inactive”. With `CN1[C@@H]2CC[C@H]1CC(O)C2` (stereo not given in full) the Potency was “inactive”. With `CN(C)C(=S)SSC(=S)N(C)C` the Potency was 21.9 µM (active). With `Cc1ccc(C)c2ccccc12` the Potency was “inactive”. In the case of `ClSC(Cl)(Cl)Cl`, the Potency was “inactive”. With `C[C@@H]1CC2=CC(=O)CC[C@@H]2[C@H]2CC[C@@]3(C)[C@@H](CC[C@]3(C)O)[C@@H]21` the Potency was “inactive”. For `COCCC#N`, the Potency was “inactive”. For `CCC[CH2][Sn]([CH2]CCC)([O]C(C)=O)[O]C(C)=O`, the Potency was 1.24 µM (active). In the case of `Nc1ccccc1-c1ccccc1`, the Potency was “inactive”. For `COC(=O)N(OC)c1ccccc1COc1ccn(-c2ccc(Cl)cc2)n1`, the Potency was “inactive”. For `c1ccc(Nc2ccc(Nc3ccccc3)cc2)cc1`, the Potency was “inactive”. With `COc1ccc2c3c1O[C@H]1[C@H](O)CC[C@H]4[C@@H](C2)N(C)CC[C@@]341` the Potency was “inactive”. For `S=C=Nc1ccccc1`, the Potency was “inactive”. For `COP(=S)(OC)Oc1ccc([N+](=O)[O-])c(C)c1`, the Potency was “inactive”. In the case of `c1csc(-c2ccc(-c3cccs3)s2)c1`, the Potency was “inactive”. In the case of `Brc1cccc(-c2ccccc2)c1`, the Potency was “inactive”. For `CNC(=O)CSP(=O)(OC)OC`, the Potency was “inactive”. With `[C-]1=CC=CC1.[Cl][Zr+2][Cl].c1cc[cH-]c1` the Potency was “inactive”. For `CCC[CH2][Sn]([CH2]CCC)([CH2]CCC)[O][Sn]([CH2]CCC)([CH2]CCC)[CH2]CCC`, the Potency was 0.603 µM (active). In the case of `CN/C(=N\[N+](=O)[O-])NCc1cnc(Cl)s1`, the Potency was “inactive”. With `CC[C@]1(O)CC[C@H]2[C@@H]3CCC4=CCCC[C@@H]4[C@H]3CC[C@@]21C` the Potency was “inactive”. With `CCCCn1cc[n+](C)c1` (tested in a mixture with another compound) the Potency was “inactive”. In the case of `CC(C)C(Br)C(=O)NC(N)=O` (stereo not given), the Potency was “inactive”. In the case of `NC(=O)C(Cl)Cl`, the Potency was “inactive”.
